# Measurements from PubChem BioAssay AID1345085 (National Center for Advancing Translational Sciences (NCATS), 2018).
# Records with an inconclusive call do not appear. The source made the active and inactive calls. Calls follow the shape of the dose curve; as a rule, active = well fitted cell-killing curve with a large enough effect; inconclusive = small, poorly fitted or top-dose-only effect, or effect the other way; inactive = no such curve, though single readings can be large or run the other way.
# Test system: JEG-3
# Experiment: Confirmatory qHTS for gynecologic anti-cancer compounds from libraries of approved drugs and bioactive compounds; also: nearly all actives have a fitted effect of over 55% in size
# Conditions: gynecologic cancer cell panel viability, ATPlite luminescence, 48 h; series mostly up to 57.6 µM; activity change, negative = viability loss: at the top concentration
# Method in brief: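 IC50 values derive from an ATPlite ATP-content luminescence assay following 48 h treatment at 37 C. Each compound ran as an 11-concentration, threefold series (57.5 uM to 0.977 nM); HEK 293T served as control line for selectivity index.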
# % is scaled to controls: 0 for no effect and ±100 for the full control effect; potency is read from the fitted curve at half-maximal effect.
Compound,"activity change, negative = viability loss",Potency
CN(C)CC/C=C1\c2ccccc2COc2ccccc21,-6.65% (inactive),
Cc1cc(Nc2nc(N[C@@H](C)c3ccc(F)cc3)c(C#N)cc2F)n[nH]1,,19.3 µM (active)
CCn1cc(-c2ccnc3[nH]c(-c4cccc(CN(C)C)c4)cc23)c(-c2ccc(NC(=O)N(C)C)cc2)n1,,13.3 µM (active)
Cc1cnc(Nc2cccc(CN3CCOCC3)c2)nc1Nc1cccc(S(=O)(=O)NC(C)(C)C)c1,,17.2 µM (active)
FC(F)(F)c1ccc(/C=C/c2nc(COc3ccc(CCCCn4ccnn4)cc3)co2)cc1,,0.0172 µM (active)
Nc1ncnc2c1ncn2[C@@H]1O[C@H](CO)C[C@H]1O,23.9% (inactive),
O=c1c2ccccc2nc2n1CCc1c-2[nH]c2ccccc12,-3.72% (inactive),
C=CC(=O)Nc1cccc(Oc2nc(Nc3ccc(N4CCN(C)CC4)cc3)ncc2Cl)c1,,24.3 µM (active)
CC1=C(CO)C(=O)O[C@@H]([C@@H](C)[C@H]2CC[C@H]3[C@@H]4C[C@H]5O[C@]56[C@@H](O)C=CC(=O)[C@]6(C)[C@H]4CC[C@]23C)C1,,5.3 µM (active)
CCS(=O)(=O)c1cccc(-c2cc(C(=O)NC3CCN(C)CC3)c(C)c3[nH]c4ncc(C)cc4c23)c1,,2.67 µM (active)
COCCOc1ccc2c(c1)ncn2-c1ccc2cccc(N3CCC(N)CC3)c2n1,,10.9 µM (active)
CCCCN(CCCC)C(=O)CN1C[C@H](c2ccc3c(c2)OCO3)[C@@H](C(=O)O)[C@@H]1c1ccc(OC)cc1,3.29% (inactive),
CN1CCN(CCOc2cc(OC3CCOCC3)c3c(Nc4c(Cl)ccc5c4OCO5)ncnc3c2)CC1,-25% (inactive),
CCN1C[C@H](C)n2c(c(O)c3c(=O)n(Cc4ccc(F)c(Cl)c4)nc(C(=O)NC)c32)C1=O,2.48% (inactive),
Cc1ccc(C(=O)N(CCCN)C(c2nc3cc(Cl)ccc3c(=O)n2Cc2ccccc2)C(C)C)cc1 (configuration not stated),,0.0153 µM (active)
C#C[C@]1(O)CC[C@H]2[C@@H]3CCC4=CC(=O)CC[C@@H]4[C@H]3CC[C@@]21CC,-1.31% (inactive),

Compound,"activity change, negative = viability loss",Potency
Cc1cc(C2CCCCC2)n(O)c(=O)c1,,11.1 µM (active)
O=C(NOC[C@H](O)CO)c1ccc(F)c(F)c1Nc1ccc(I)cc1F,-5.57% (inactive),
OC[C@H]1O[C@@H](n2cnc3c(=S)nc[nH]c32)[C@H](O)[C@@H]1O,,4.85 µM (active)
Nc1nc(=S)c2[nH]cnc2[nH]1,,4.32 µM (active)
COc1cc2c(cc1-c1c(C)noc1C)ncc1[nH]c(=O)n(C(C)c3ccccn3)c12 (configuration not stated),,3.06 µM (active)
CCc1c2c(nc3ccc(O)cc13)-c1cc3c(c(=O)n1C2)COC(=O)[C@]3(O)CC,,0.122 µM (active)
CC[C@@]1(O)C(=O)OCc2c1cc1n(c2=O)Cc2cc3cc(O)ccc3nc2-1,,0.217 µM (active)
Cc1nc(N)nc(N)c1-c1ccc(Cl)c(Cl)c1,,17.2 µM (active)
CCN(CC)CCNC(=O)c1c(C)[nH]c(/C=C2\C(=O)Nc3ccc(F)cc32)c1C,,25.1 µM (active)
O=C(CCCCCCNC(=O)c1cnc(N(c2ccccc2)c2ccccc2)nc1)NO,,7.69 µM (active)
OCc1ccc(-c2ccc(-c3ccc(CO)s3)o2)s1,-21.6% [at 19.5 µM] (inactive),
CC(C)Oc1ccc(C(=O)NC(CNC(=O)CN(C)C)Cc2ccc(-c3cn4cccc(C(C)O)c4n3)cc2)cc1Cl (configuration not stated),,0.544 µM (active)
CN(C)c1ccc(-c2nc3ncc(Cl)c(N4CCN(CC(=O)Nc5nccs5)CC4)c3[nH]2)cc1,-24.9% [at 19.5 µM] (inactive),
C[C@@H](Oc1cc(-c2cnn(C3CCNCC3)c2)cnc1N)c1c(Cl)ccc(F)c1Cl,,21.7 µM (active)
CCS(=O)(=O)N1CCN(c2ccc(Nc3ncc(C(N)=O)c(NC4CC4)n3)cc2)CC1,,9.68 µM (active)
CCC(=O)N1CCN(c2ccc(-n3c(=O)ccc4cnc5ccc(-c6cnc7ccccc7c6)cc5c43)cc2C(F)(F)F)CC1,,6.27 µM (active)
